From the supplement of paper PMC3414501 come the findings set out here.

Structures can show the parent of a compound that is named as a salt.
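Also: active if sensitivity score above 5.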

The experiment has as its system S. cerevisiae SK1 pCDA2-eGFP (USY613), sporulating. The experiment in a line: CDA2-GFP sporulation assay sensitivity score (z-score vs DMSO controls); higher = stronger inhibition of sporulation, active = hit call of the paper.
Take `CC(C)Oc1ccc2c(=O)c(-c3ccccc3)coc2c1` [Ipriflavone] (stock concentration (mM, diluted 1:100): 10): the “CDA2-GFP sporulation assay sensitivity score” value is -1.58 (inactive).
In the case of `CCOC(=O)c1ccc(OC(=O)CCCCCNC(=N)N)cc1` [Gabexate mesylate] (stock concentration (mM, diluted 1:100): 7.7) it was 2.43 (inactive).
The same measure for `Cc1cc2c(s1)Nc1ccccc1N=C2N1CCN(C)CC1` [Olanzapine] (stock concentration (mM, diluted 1:100): 9.9): 2.56 (inactive).
With `CN1[C@@H]2CC[C@H]1C[C@@H](OC(=O)c1c[nH]c3ccccc13)C2` [Tropisetron hydrochloride] (stock concentration (mM, diluted 1:100): 7.7), the “CDA2-GFP sporulation assay sensitivity score” value is 1.1 (inactive).
The same measure for `Oc1ccc(/C=C/c2cc(O)cc(O)c2)cc1` [Resveratrol] (stock concentration (mM, diluted 1:100): 10): 5.86 (inactive).
For the molecule `Nc1ncnc2c1ncn2[C@@H]1O[C@H](CO)C[C@@H]1O` [3-Deoxydenosine] (stock concentration (mM, diluted 1:100): 10), the “CDA2-GFP sporulation assay sensitivity score” value is 19.9 (active).
In the case of `N#Cc1ccc(C(c2ccc(C#N)cc2)n2cncn2)cc1` [Letrozol] (stock concentration (mM, diluted 1:100): 10) it was 1.08 (inactive).
Regarding `COc1cc(C(=O)NC2CCCNC2)cc(OC)c1OC` (stereo unspecified) [Troxipide] (stock concentration (mM, diluted 1:100): 10.1), the “CDA2-GFP sporulation assay sensitivity score” value was -0.11 (inactive).
In the case of `CCC(=O)NS(=O)(=O)c1ccc(-c2c(-c3ccccc3)noc2C)cc1` [Parecoxib] (stock concentration (mM, diluted 1:100): 9.8) it was 5.02 (inactive).
In the case of `NC(=O)c1cccnc1` [Nicotinamide] (stock concentration (mM, diluted 1:100): 10) it was 4.17 (inactive).
With `CC(Oc1c(Cl)cccc1Cl)C1=NCCN1` (stereo unspecified) [Lofexidine hydrochloride] (stock concentration (mM, diluted 1:100): 10), the “CDA2-GFP sporulation assay sensitivity score” value was 7.06 (inactive).
`CCCc1nc2c(C)cc(-c3nc4ccccc4n3C)cc2n1Cc1ccc(-c2ccccc2C(=O)O)cc1` [Telmisartan] (stock concentration (mM, diluted 1:100): 10): the “CDA2-GFP sporulation assay sensitivity score” value is -1.44 (inactive).
The same measure for `NNCCc1ccccc1` [Phenelzine sulfate salt] (stock concentration (mM, diluted 1:100): 10): 1.83 (inactive).
In the case of `CN1CCCCC1CCN1c2ccccc2Sc2ccc([S+](C)[O-])cc21` (stereo unspecified) [Mesoridazine] (stock concentration (mM, diluted 1:100): 10) it was -0.29 (inactive); in that of `CC(C)NCC(O)COc1ccc(COCCOC(C)C)cc1` (stereo unspecified) [Bisoprolol fumarate] (stock concentration (mM, diluted 1:100): 8.5), 0.16 (inactive).
In the case of `CC#C[C@]1(O)CC[C@H]2[C@@H]3CCC4=CC(=O)CCC4=C3[C@@H](c3ccc(N(C)C)cc3)C[C@@]21C` [Mifepristone] (stock concentration (mM, diluted 1:100): 10) it was 9.91 (inactive); in that of `Cc1ccnc2c1NC(=O)c1cccnc1N2C1CC1` [Viramune] (stock concentration (mM, diluted 1:100): 10), -3.55 (inactive).
With `CCCc1c(OCCCCc2nnn[nH]2)ccc(C(C)=O)c1O` (stock concentration (mM, diluted 1:100): 10), the “CDA2-GFP sporulation assay sensitivity score” value is -1.99 (inactive).
In the case of `COc1ccc(-c2cc(=O)c3c(OC)c(OC)c(OC)c(OC)c3o2)cc1OC` [Nobiletin] (stock concentration (mM, diluted 1:100): 10) it was 5.43 (inactive).
The same measure for `COc1cc2nc(N3CCN(C(=O)c4ccco4)CC3)nc(N)c2cc1OC` [Prazosin] (stock concentration (mM, diluted 1:100): 10): 1.07 (inactive); for `CC[C@H]1OC(=O)[C@H](C)[C@@H](O[C@H]2C[C@@](C)(OC)[C@@H](O)[C@H](C)O2)[C@H](C)[C@@H](O[C@@H]2O[C@H](C)C[C@H](N(C)C)[C@H]2O)[C@](C)(OC)C[C@@H](C)C(=O)[C@H](C)[C@@H](O)[C@]1(C)O` [Clarithromycin] (stock concentration (mM, diluted 1:100): 10): -0.51 (inactive).
